PubChem BioAssay (Tox21)
Records with an inconclusive call do not appear. The source made the active and inactive calls. Unless noted, the call rests on the fitted dose curve; in most records, active means well fitted curve in the direction sought with a large enough effect in the repeat runs; inconclusive means weak or mixed curves; inactive means no such curve, though single readings can be large; an effect the other way counts as inactive or inconclusive.

What was measured:
[1] = qHTS assay to identify small molecule that activate the aryl hydrocarbon receptor (AhR) signaling pathway - cell viability counter screen (AID 743086);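 further: HepG2 liver cells carrying the AhR DRE luciferase reporter; series mostly up to about 70 µM; nearly all actives have a fitted effect of over 45% in size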
Summary of the method: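 HepG2-AhR-luc (HG2L7.5c1) cells, 4000/well, were preincubated 5 h at 37C, exposed to compound in qHTS format for 24 hr at 37C, then given CellTiter-Fluor for 30 min; viability was read as fluorescence in the reporter wells.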

[2] = biological target: Peroxisome proliferator-activated receptor gamma (Homo sapiens) (UniProt P37231); assay: qHTS assay to identify small molecule agonists of the peroxisome proliferator-activated receptor gamma (PPARg) signaling pathway (AID 743094; active means well fitted activation curve with a large enough effect in the signal ratio in the repeat runs, not every such curve was filed as active; the % refers to the signal ratio)
Peroxisome proliferator-activated receptor gamma (Homo sapiens), sequence (P37231 whole entry, looked up): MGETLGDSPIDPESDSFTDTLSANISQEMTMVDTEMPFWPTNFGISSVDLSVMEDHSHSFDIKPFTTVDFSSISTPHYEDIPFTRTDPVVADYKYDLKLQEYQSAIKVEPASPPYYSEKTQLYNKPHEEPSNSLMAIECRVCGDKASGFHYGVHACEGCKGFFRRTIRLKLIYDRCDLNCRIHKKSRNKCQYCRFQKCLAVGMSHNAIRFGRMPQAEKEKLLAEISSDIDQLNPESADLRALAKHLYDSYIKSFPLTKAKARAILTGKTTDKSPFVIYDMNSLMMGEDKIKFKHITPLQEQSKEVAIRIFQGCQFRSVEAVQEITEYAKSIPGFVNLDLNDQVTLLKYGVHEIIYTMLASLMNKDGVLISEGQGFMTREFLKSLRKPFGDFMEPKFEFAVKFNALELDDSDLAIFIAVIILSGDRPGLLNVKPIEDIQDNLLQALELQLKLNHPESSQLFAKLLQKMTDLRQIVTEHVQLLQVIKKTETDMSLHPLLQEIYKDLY
Summary of the method: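 GeneBLAzer PPARg UAS-bla HEK293H cells were plated, rested 5 h, then exposed to compounds for 17 h at 37C. Beta-lactamase activity was read by LiveBLAzer B/G FRET substrate fluorescence after 1 h at room temperature.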

[3] = qHTS assay to identify small molecule antagonists of the peroxisome proliferator-activated receptor gamma (PPARg) signaling pathway - cell viability counter screen (AID 743194); details: Potency: co-treated with 50 nM rosiglitazone; further: nearly all actives have a fitted effect of over 55% in size
Summary of the method: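 PPARg-UAS-bla HEK293H cells were plated, rested 5 h at 37 C, then treated with compounds plus rosiglitazone (50 nM final) for 17 h at 37 C; viability was then read by CellTiter-Glo luminescence after 30 min at room temperature.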

[4] = qHTS assay for small molecule agonists of the antioxidant response element (ARE) signaling pathway (AID 743202; active means well fitted activation curve with a large enough effect in the signal ratio in the repeat runs, not every such curve was filed as active; the % refers to the signal ratio)
Summary of the method: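 Read-out: LiveBLAzer B/G FRET substrate fluorescence after 2 h at room temperature, following 16 h compound treatment at 37 C of HepG2 cells carrying an ARE-driven beta-lactamase reporter.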

[5] = qHTS assay for small molecule agonists of the antioxidant response element (ARE) signaling pathway - cell viability counter screen (AID 743203; calls by dose curve; further: nearly all actives have a fitted effect of over 55% in size)
Summary of the method: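 ARE-bla HepG2 cells were plated, rested 5 h at 37C/5% CO2, then exposed to compounds in DMSO for 16 h. Viability was read as CellTiter-Glo luminescence after 30 min at room temperature, in the same wells as the ARE screen.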

[6] = qHTS assay for small molecule activators of the heat shock response signaling pathway - cell viability counter screen (AID 743209); further: nearly all actives have a fitted effect of over 50% in size
Summary of the method: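 HSE-bla HeLa cells plated overnight, then exposed to Tox21 compounds (23 nL in DMSO) for 5 h at 37 C. After the bla reporter read, CellTiter-Glo was added in the same wells and luminescence read after 30 min at room temperature.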

[7] = qHTS assay to identify small molecule agonists of the peroxisome proliferator-activated receptor delta (PPARd) signaling pathway - cell viability counter screen (AID 743211); further: nearly all actives have a fitted effect of over 55% in size
Summary of the method: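 Viability of GeneBLAzer PPARd UAS-bla HEK293H cells was assessed after 17 h compound incubation at 37C, using CellTiter-Glo reagent added after the reporter read and luminescence recorded 30 min later.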

[8] = qHTS assay to identify small molecule antagonists of the peroxisome proliferator-activated receptor delta (PPARd) signaling pathway - cell viability counter screen (AID 743213); further: nearly all actives have a fitted effect of over 50% in size
Summary of the method: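 Cytotoxicity counter screen: CellTiter-Glo luminescence read 30 min after addition, in the same wells as the reporter assay. There, PPARd UAS-bla HEK293H cells (3000/well) were treated 17 h at 37 C with compound and 300 nM L165041.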

[9] = biological target: Bile acid receptor (Homo sapiens) (UniProt Q96RI1); assay: qHTS assay to identify small molecule antagonists of the farnesoid-X-receptor (FXR) signaling pathway (AID 743217; active means well fitted inhibition curve with a large enough effect in the signal ratio in the repeat runs, not every such curve was filed as active; the % refers to the signal ratio)
Bile acid receptor (Homo sapiens), sequence (Q96RI1 whole entry, looked up): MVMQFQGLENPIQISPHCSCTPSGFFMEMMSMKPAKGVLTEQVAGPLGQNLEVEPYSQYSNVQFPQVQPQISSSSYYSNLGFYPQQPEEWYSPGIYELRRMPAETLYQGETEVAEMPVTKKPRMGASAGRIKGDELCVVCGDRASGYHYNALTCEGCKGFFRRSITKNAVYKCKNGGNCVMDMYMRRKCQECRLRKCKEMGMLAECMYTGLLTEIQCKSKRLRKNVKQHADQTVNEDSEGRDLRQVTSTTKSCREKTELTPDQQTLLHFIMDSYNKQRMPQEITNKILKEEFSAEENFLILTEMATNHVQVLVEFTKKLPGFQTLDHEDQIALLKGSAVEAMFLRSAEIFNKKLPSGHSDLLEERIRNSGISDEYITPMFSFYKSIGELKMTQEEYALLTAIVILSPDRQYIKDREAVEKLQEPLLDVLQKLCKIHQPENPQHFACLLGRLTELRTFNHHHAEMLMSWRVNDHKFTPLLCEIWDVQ
Summary of the method: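 FXR-UAS-bla HEK 293T cells (beta-lactamase reporter) given compound plus chenodeoxycholic acid (50 uM final), 16 h at 37C. LiveBLAzer B/G FRET substrate added for 2 h at room temperature; fluorescence read.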

[10] = biological target: Bile acid receptor (Homo sapiens) (UniProt Q96RI1); assay: qHTS assay to identify small molecule agonists of the farnesoid-X-receptor (FXR) signaling pathway (AID 743220; active means well fitted activation curve with a large enough effect in the signal ratio in the repeat runs, not every such curve was filed as active; the % refers to the signal ratio)
Summary of the method: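 Beta-lactamase reporter under UAS control in GeneBLAzer FXR HEK 293T cells (5000/well) measured with LiveBLAzer FRET substrate after 2 h at room temperature. Compound exposure lasted 16 h at 37C.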

[11] = qHTS assay to identify small molecule antagonists of the farnesoid-X-receptor (FXR) signaling pathway - cell viability counter screen (AID 743221; active means well fitted cell-killing curve with a large enough effect in the repeat runs, not every such curve was filed as active; further: nearly all actives have a fitted effect of over 50% in size)
Summary of the method: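 Quantitative HTS of the Tox21 10K library run in parallel with the beta-lactamase reporter read. HEK 293T cells carrying a UAS-driven bla reporter got compound and 50 uM CDCA (final) for 16 h; ATP-based luminescence followed.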

[12] = biological target: Vitamin D3 receptor (Homo sapiens) (UniProt P11473); assay: qHTS assay to identify small molecule agonists of the vitamin D receptor (VDR) signaling pathway (AID 743222; calls by dose curve)
Vitamin D3 receptor (Homo sapiens), sequence (P11473 whole entry, looked up): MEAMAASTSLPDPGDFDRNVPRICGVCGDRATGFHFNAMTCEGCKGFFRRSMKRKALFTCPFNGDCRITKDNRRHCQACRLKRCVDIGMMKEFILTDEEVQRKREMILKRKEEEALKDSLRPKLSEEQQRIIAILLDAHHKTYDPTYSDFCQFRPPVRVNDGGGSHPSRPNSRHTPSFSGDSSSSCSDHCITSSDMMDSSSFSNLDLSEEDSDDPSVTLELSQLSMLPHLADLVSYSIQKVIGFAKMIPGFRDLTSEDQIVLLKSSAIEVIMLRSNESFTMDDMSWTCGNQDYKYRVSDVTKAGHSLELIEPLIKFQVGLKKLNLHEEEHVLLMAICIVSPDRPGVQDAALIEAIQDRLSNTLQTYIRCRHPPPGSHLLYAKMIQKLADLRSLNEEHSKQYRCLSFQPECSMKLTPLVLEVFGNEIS
Summary of the method: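 VDR-bla cells plated 4 h at 37 C, then exposed to compounds for 16 h at 37 C. Beta-lactamase reporter activity measured by fluorescence after 2 h room-temperature loading with LiveBLAzer B/G FRET substrate.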

[13] = biological target: Vitamin D3 receptor (Homo sapiens) (UniProt P11473); assay: qHTS assay to identify small molecule antagonists of the vitamin D receptor (VDR) signaling pathway (AID 743223; active means well fitted inhibition curve with a large enough effect in the signal ratio in the repeat runs, not every such curve was filed as active; the % refers to the signal ratio)
Summary of the method: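 Fluorescence from LiveBLAzer B/G FRET substrate, read after 2 h at room temperature, reflects beta-lactamase reporter activity in VDR-bla cells treated 16 h at 37C with compounds and agonist 1alpha,25-dihydroxyvitamin D3 (3 nM final).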

[14] = qHTS assay to identify small molecule agonists of the vitamin D receptor (VDR) signaling pathway - cell viability counter screen (AID 743224); further: series mostly up to about 63 µM; nearly all actives have a fitted effect of over 50% in size
Summary of the method: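 VDR-bla cells, 4 h after plating, exposed to compounds for 16 h at 37C; viability then read in the same wells as CellTiter-Glo luminescence after 30 min at room temperature, following the bla FRET read.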

[15] = biological target: Peroxisome proliferator-activated receptor gamma (Homo sapiens) (UniProt P37231); assay: qHTS assay to identify small molecule antagonists of the peroxisome proliferator-activated receptor gamma (PPARg) signaling pathway (AID 743191; calls by dose curve; further: series mostly up to about 63 µM; nearly all actives have a fitted effect of over 30% in size)
Summary of the method: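 GeneBLAzer PPARg UAS-bla HEK293H cells carrying a UAS-driven beta-lactamase reporter were plated at 3000 cells/well, preincubated 5 h at 37C, then given compound for 17 h at 37C; LiveBLAzer B/G FRET substrate was read after 1 h at room temperature.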

[16] = qHTS assay to identify small molecule agonists of the farnesoid-X-receptor (FXR) signaling pathway - cell viability counter screen (AID 743218); further: nearly all actives have a fitted effect of over 45% in size
Summary of the method: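 FXR-UAS-bla HEK 293T cells exposed to compounds for 16 h at 37C. Cytotoxicity read in the same wells by CellTiter-Glo luminescence after 30 min at room temperature, following the beta-lactamase FRET read.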

[17] = biological target: Peroxisome proliferator-activated receptor delta (Homo sapiens) (UniProt Q03181); assay: qHTS assay to identify small molecule agonists of the peroxisome proliferator-activated receptor delta (PPARd) signaling pathway (AID 743212; calls by dose curve)
Peroxisome proliferator-activated receptor delta (Homo sapiens), sequence (Q03181 whole entry, looked up): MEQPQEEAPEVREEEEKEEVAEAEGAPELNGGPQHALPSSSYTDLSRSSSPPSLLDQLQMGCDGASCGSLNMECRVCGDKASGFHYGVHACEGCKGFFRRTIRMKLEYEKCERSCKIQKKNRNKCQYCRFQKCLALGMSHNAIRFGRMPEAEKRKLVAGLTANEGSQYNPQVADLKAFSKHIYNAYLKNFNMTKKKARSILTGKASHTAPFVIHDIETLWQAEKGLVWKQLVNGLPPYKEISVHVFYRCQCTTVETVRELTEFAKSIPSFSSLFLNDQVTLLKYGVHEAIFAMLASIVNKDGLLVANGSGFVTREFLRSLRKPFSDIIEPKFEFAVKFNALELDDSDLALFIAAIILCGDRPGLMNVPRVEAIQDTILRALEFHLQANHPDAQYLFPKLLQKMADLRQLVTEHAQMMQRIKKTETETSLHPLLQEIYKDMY
Summary of the method: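 GeneBLAzer PPARd UAS-bla HEK293H cells (beta-lactamase reporter under UAS control), plated and rested 5 h at 37 C, then exposed to compounds in DMSO at 37 C; LiveBLAzer B/G FRET substrate added, 2 h room temperature, fluorescence read.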

[18] = biological target: Peroxisome proliferator-activated receptor delta (Homo sapiens) (UniProt Q03181); assay: qHTS assay to identify small molecule antagonists of the peroxisome proliferator-activated receptor delta (PPARd) signaling pathway (AID 743215; active means well fitted inhibition curve with a large enough effect in the signal ratio in the repeat runs, not every such curve was filed as active; the % refers to the signal ratio;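 further: cells stimulated with agonist L165041 at 300 nM final during compound exposure; series mostly up to about 62 µM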)
Summary of the method: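 PPARd-bla HEK293H cells (UAS-bla reporter) preincubated 5 h, then given compound plus 300 nM final L165041 agonist for 17 h at 37 C. Beta-lactamase activity read by LiveBLAzer B/G FRET substrate fluorescence after 2 h at room temperature.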

[19] = qHTS assay for small molecule activators of the heat shock response signaling pathway (AID 743210; active means well fitted activation curve with a large enough effect in the signal ratio in the repeat runs, with a control signal flat, not every such curve was filed as active; the % refers to the signal ratio; further: series mostly up to about 63 µM)
Summary of the method: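 HSE-bla HeLa cells (beta-lactamase reporter under heat shock response elements) were exposed to compounds for 5 h at 37 C, then loaded with LiveBLAzer B/G FRET substrate for 2.5 h at room temperature before fluorescence reading.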

Measured: Potency

C/C(=N\NC(=O)Nc1cc(F)cc(F)c1)c1ncccc1C(=O)O
not listed: [15] | [16] | [17] | [18] | [19]
inactive: all other assays above

CCOP(=S)(OCC)SCCl
not listed: [12] | [13] | [17] | [18] | [19]
inactive: all other assays above

CCC(C(N)=O)N1CCCC1=O (stereo not drawn)
not listed: [4] | [10] | [11] | [14] | [15] | [19]
inactive: all other assays above

ClCCCCl
not listed: [4] | [8] | [18]
inactive: all other assays above

CCCN1CCC[C@@H]2Cc3nc(N)ncc3C[C@H]21
inactive: [1] | [2] | [15] | [3] | [5] | [6] | [7] | [16] | [11] | [13]

CCCOC(=O)Cc1ccc(OCC(=O)N(CC)CC)c(OC)c1
not listed: [8] | [10] | [12] | [13] | [17] | [18]
inactive: all other assays above

CCOP(=O)(CN(CCO)CCO)OCC
not listed: [4] | [9] | [10] | [11] | [19]
inactive: all other assays above

C(COCC1CO1)OCC1CO1 (stereo not drawn)
not listed: [4] | [10] | [12] | [13] | [14] | [18] | [19]
inactive: all other assays above

ClC(Cl)(Cl)Cl
not listed: [4] | [10] | [13] | [18] | [19]
inactive: all other assays above

COc1ccccc1OC
not listed: [3] | [9] | [10] | [11] | [13] | [14]
inactive: all other assays above
